In test [1] the target is Retinoic acid receptor RXR-alpha (Homo sapiens) (UniProt P19793). The test can be described thus: OT_NURR1_NURR1RXRa_1440: Odyssey Thera (OT) 24-hour HEK293T Protein Complementation Assay for Nurr1/retinoid X receptor (RXR) (AID 2283386). Summed up: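 Steps: fragment-tagged Nurr1 and RXRα expressed in HEK293T; compounds added; after 24 h, complemented reporter quantified by fluorescence intensity; signal increase over DMSO fitted as the single endpoint.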

Test [2] concerns the target Peroxisome proliferator-activated receptor gamma (Homo sapiens) (UniProt P37231). Briefly: OT_PPARg_PPARgSRC1_0480: Odyssey Thera (OT) 8-hour Protein-Complementation Assay for Peroxisome Proliferator-activated Receptor Gamma / SRC-1 Co-activator (AID 2283387).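 Also: nuclear to cytoplasmic split Venus YFP fluorescence ratio reporting PPARg SRC-1 interaction.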 In short, it runs like this:
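Split-YFP (IFP1/IFP2) PPARg/SRC-1 reporter, HEK293T, 37 °C, 5% CO2; 8 h compound; formaldehyde fix + Draq5; high-content imaging, N/C ratio, ≥350 cells/image, positive direction vs DMSO.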

For test [3] the target is unchanged. Briefly: OT_PPARg_PPARgSRC1_1440: Odyssey Thera (OT) 24-hour Protein-Complementation Assay for Peroxisome Proliferator-activated Receptor Gamma/ SRC-1 Co-activator (AID 2283388).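 Also: nuclear to cytoplasmic ratio of reconstituted Venus YFP fluorescence in fixed imaged cells.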 In short, it runs like this:
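Readout is the 488 nm N/C fluorescence ratio from fixed, Draq5-stained HEK293T cells after 24 h compound exposure. Cells carried transiently transfected PPARg and SRC-1 fused to Venus fragments, transfected 48 h before treatment.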

A short description of test [4]: CEETOX_H295R_OHPREG: CeeTox H295R High-throughput Steroidogenesis Assay for OH-Pregnenolone (OHPREG) (AID 2283434; active = hit-call score of the fitted dose curve at least 0.9, where 1 is the maximum; inactive = score below 0.9). The settings on record: actives raise or lower the signal. In short, it runs like this: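 Secreted 17alpha-hydroxypregnenolone measured by HPLC-MS/MS after liquid-liquid extraction. Human adrenal H295R cells received 48 h forskolin (10 uM) stimulation before 48 h chemical exposure at 0.1% final DMSO; MTT viability in same wells; bidirectional fit against DMSO.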

Test [5] is described as follows: CEETOX_H295R_OHPROG: CeeTox H295R High-throughput Steroidogenesis Assay for OH-Progesterone (OHPROG) (AID 2283435; active = hit-call score of the fitted dose curve at least 0.9, where 1 is the maximum; inactive = score below 0.9;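 as to AC50: 17alpha-hydroxyprogesterone secreted into medium measured by HPLC-MS/MS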). The settings on record: actives raise or lower the signal. In short, it runs like this:
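Steps: seed H295R cells and adhere overnight; stimulate with 10 uM forskolin for 48 h; replace with chemical-containing medium (0.1% DMSO) for 48 h; extract medium with MTBE; quantify 17alpha-hydroxyprogesterone by reverse-phase C18 HPLC-MS/MS against a 7-point curve.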

Test [6] in a line: CEETOX_H295R_CORTISOL: CeeTox H295R High-throughput Steroidogenesis Assay for Cortisol (AID 2283438; active = hit-call score of the fitted dose curve at least 0.9, where 1 is the maximum; inactive = score below 0.9;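 also: cortisol secreted into medium quantified by LC-MS/MS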). To be noted: actives raise or lower the signal. In short, it runs like this: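 Cortisol synthesis by H295R cells is measured 48 h after chemical dosing, following a 48 h stimulation with 10 uM forskolin. Hormone is extracted and quantified by HPLC-MS/MS, and activity is fitted bidirectionally against the DMSO control.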

Test [7] can be described thus: CEETOX_H295R_ANDR: CeeTox H295R High-throughput Steroidogenesis Assay for Androstenedione (ANDR) (AID 2283436; active = hit-call score of the fitted dose curve at least 0.9, where 1 is the maximum; inactive = score below 0.9). To be noted: actives raise or lower the signal. In short, it runs like this:
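Medium from 48 h chemical-treated H295R adrenal cells was extracted with MTBE and androstenedione measured by LC-MS/MS. Activity was fit in both directions relative to DMSO. Cytotoxic concentrations were re-tested after dilution until MTT viability reached ≥70%.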

This note sets out measurements from PubChem BioAssay (EPA / NIEHS).

Several values for one entry are separate records, joined by “and”; a condition that tells them apart may be missing. Equal values may be shown once. Inconclusive results are not listed. The source holds several records for some structures; these can differ, active in one and inactive in another. Activity calls are given as the source filed them. The calls were made as follows, unless noted: active = hit-call score of the fitted dose curve at least 0.9, where 1 is the maximum; inconclusive = response in the unintended direction; inactive = score below 0.9.

Peroxisome proliferator-activated receptor gamma (Homo sapiens), sequence (P37231 whole entry, looked up): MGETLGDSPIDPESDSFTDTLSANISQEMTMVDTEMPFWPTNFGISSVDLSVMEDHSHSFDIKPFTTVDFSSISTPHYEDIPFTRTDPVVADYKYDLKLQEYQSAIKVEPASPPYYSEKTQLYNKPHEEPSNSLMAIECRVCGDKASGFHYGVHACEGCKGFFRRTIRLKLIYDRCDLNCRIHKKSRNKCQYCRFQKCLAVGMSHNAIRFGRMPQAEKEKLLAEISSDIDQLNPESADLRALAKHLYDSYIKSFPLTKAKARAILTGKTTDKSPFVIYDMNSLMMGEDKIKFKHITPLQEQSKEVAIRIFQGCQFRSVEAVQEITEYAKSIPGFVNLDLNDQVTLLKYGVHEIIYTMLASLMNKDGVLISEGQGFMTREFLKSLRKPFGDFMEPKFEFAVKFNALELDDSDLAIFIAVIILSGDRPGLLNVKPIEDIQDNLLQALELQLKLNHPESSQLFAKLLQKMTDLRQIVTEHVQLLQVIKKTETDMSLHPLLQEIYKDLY
Retinoic acid receptor RXR-alpha (Homo sapiens), sequence (P19793 whole entry, looked up, the tested form may be a part): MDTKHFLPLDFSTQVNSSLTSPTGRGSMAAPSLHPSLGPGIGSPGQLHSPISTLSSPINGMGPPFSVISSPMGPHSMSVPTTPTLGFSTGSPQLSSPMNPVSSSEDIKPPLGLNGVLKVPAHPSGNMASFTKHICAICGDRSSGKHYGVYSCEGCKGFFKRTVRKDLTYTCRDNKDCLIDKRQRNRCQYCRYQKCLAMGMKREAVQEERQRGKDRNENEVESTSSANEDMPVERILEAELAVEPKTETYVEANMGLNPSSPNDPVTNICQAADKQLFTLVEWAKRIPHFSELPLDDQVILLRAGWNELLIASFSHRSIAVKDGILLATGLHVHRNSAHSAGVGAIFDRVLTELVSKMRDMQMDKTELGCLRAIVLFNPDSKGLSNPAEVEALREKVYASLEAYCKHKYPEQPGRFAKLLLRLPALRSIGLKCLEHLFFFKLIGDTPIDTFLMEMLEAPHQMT

As for `CCC1(c2ccccc2)C(=O)N=C(O)NC1=O` (stereo not given), the compound was called inactive in test [1], in test [2] and in test [3].
Turning to `CSC(C)(C)C=NO`, the outcome in test [2] and in test [3] was inactive.
Usually AC50 stands for the concentration giving half of the maximal activity seen. With `Nc1ccc2ccccc2c1`, the compound was called inactive in test [1], in test [2], in test [3] and in test [4]. For the same compound, in test [5], the AC50 is 13.9 µM (active).
`c1ccc2c(c1)Nc1ccccc1S2`: the result in test [1], in test [2], in test [3] and in test [4] was inactive. Also, the AC50 was 6.86 µM (active) and 2.55 µM (active) in test [4]; 20.4 µM (active) and 25 µM (active) and 18.1 µM (active) in test [5].
Regarding `FC(F)(F)c1ccc(Cl)cc1`, the compound was called inactive in test [1], in test [2] and in test [3].
`CCOS(=O)(=O)OCC`: the compound was classed as inactive in test [1], in test [2] and in test [3].
`CC(C)Nc1ccc(Nc2ccccc2)cc1`: the outcome in test [4], in test [5] and in test [6] was inactive.
For `O=C(O)C(Cl)Cl`, the outcome in test [1], in test [2] and in test [3] was inactive.
On to `N#Cc1c(-c2ccc(Cl)cc2)[nH]c(C(F)(F)F)c1Br`, for which the result in test [4] and in test [7] was inactive. Further, the AC50 in test [5] is 0.282 µM (active); in test [6], 645 nM (active).
Turning to `CCOP(=S)(OCC)SCn1nnc2ccccc2c1=O`, the outcome in test [4] and in test [6] was inactive. Moreover, the concentration at half-maximal activity (AC50) in test [5] was 10 µM (active).
For the compound `CCOC(=O)c1ccccc1C(=O)OCC`, the call in test [1], in test [2] and in test [3] was inactive.
Turning to `CCOP(=S)(NC(C)C)Oc1ccccc1C(=O)OC(C)C` (stereo not given), the compound was classed as inactive in test [4] and in test [6]. In test [5], the AC50 is 4.65 µM (active).
`CC(C)(C)c1ccc(O)cc1`: the result in test [1], in test [2], in test [3] and in test [4] was inactive. In addition, the AC50 in test [5] is 24.2 µM (active).
With `c1cc2c3c(cccc3c1)CC2`, the call in test [1], in test [2] and in test [3] was inactive.
Regarding `[N-]=[N+]=[N-]`, the call in test [2] and in test [3] was inactive.
Regarding `ClC(Cl)=C(c1ccc(Cl)cc1)c1ccccc1Cl`, the compound was called inactive in test [4], in test [5], in test [7] and in test [6].
